In PubChem BioAssay AID1159580 (chemical genetic matrix, 2015):
“And” between values parts separate entries of the source, which are not always exact repeats. Identical values can stand only once. Among all 5,500 compounds or so, about 2,000 (36%) were called active. Roughly 18% stayed inconclusive and do not appear here. No stated cut-off is given here; in the data, active means normalized growth mostly below about 0.91 (no sharp cut-off); inconclusive means no clear call, values can overlap the other calls; inactive means mostly above about 0.92. The list shows a part of the results.

Test: chemical genetic growth profiling, strain panel (AID 1159580);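 further: tested at 20 µM; growth read once vehicle control cultures reached saturation at 30 °C; 1 = growth at the plate median or of vehicle wells; lower values mean less growth of the strain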
Conditions: S. cerevisiae deletion strains, growth OD

Measured: normalized growth

Nc1nc(N)c2nc(CNc3ccc(C(=O)NC(CCC(=O)O)C(=O)O)cc3)cnc2n1 (stereo not given)
active: locus YBR021W, strain FUR4, hits give low values 1.2 [resistant]
inactive: locus YAL013W, strain DEP1, hits give low values 1.03 | locus YAL021C, strain ccr4, hits give low values 0.925 | locus YAL026C, strain drs2, hits give low values 0.991 | locus YAL030W, strain snc1, hits give low values 0.989 | locus YAL040C, strain CLN3, hits give low values 0.994 | locus YBL061C, strain skt5, hits give low values 1 | locus YBR009C, strain hhf1, hits give low values 0.991 | locus YBR023C, strain chs3, hits give low values 0.995 | locus YBR171W, strain sec66, hits give low values 1.01 | locus YBR229C, strain ROT2, hits give low values 1 | locus YBR231C, strain swc5, hits give low values 1.01 | locus YBR279W, strain paf1, hits give low values 1 | locus YCL011C, strain gbp2, hits give low values 0.983 | locus YCL016C, strain dcc1, hits give low values 0.975 | locus YCL029C, strain bik1, hits give low values 0.977 | locus YCL069W, strain vba3, hits give low values 0.996 | locus YCR088W, strain abp1, hits give low values 0.996 | locus YDL005C, strain med2, hits give low values 0.996 | locus YDL035C, strain GPR1, hits give low values 1.03 | locus YDL040C, strain nat1, hits give low values 1 | locus YDL074C, strain BRE1, hits give low values 0.993 | locus YDL101C, strain DUN1, hits give low values 0.996 | locus YDL134C, strain PPH21, hits give low values 1.02 | locus YDL185W, strain tfp1, hits give low values 0.961 | locus YDL192W, strain arf1, hits give low values 1 | locus YDR001C, strain nth1, hits give low values 0.987 | locus YDR069C, strain doa4, hits give low values 0.985 | locus YDR101C, strain arx1, hits give low values 0.982 | locus YDR137W, strain rgp1, hits give low values 0.985 | locus YDR150W, strain NUM1, hits give low values 1 | locus YDR159W, strain sac3, hits give low values 1.05 | locus YDR162C, strain NBP2, hits give low values 0.993 | locus YDR195W, strain ref2 0.961 | locus YDR297W, strain sur2, hits give low values 1 | locus YDR318W, strain mcm21, hits give low values 1 | locus YDR334W, strain swr1, hits give low values 0.985 | locus YDR335W, strain msn5, hits give low values 0.977 | locus YDR363W, strain ESC2, hits give low values 1 | locus YDR388W, hits give low values 0.994 | locus YDR392W, strain spt3, hits give low values 0.94 | locus YDR502C, strain sam2, hits give low values 1 | locus YEL003W, strain gim4, hits give low values 1 | locus YEL037C, strain rad23, hits give low values 0.989 | locus YEL061C, strain CIN8 (second series), hits give low values 0.996 | locus YEL061C, strain CIN8, hits give low values 0.994 | locus YER002W, strain NOP16, hits give low values 0.993 | locus YER015W, strain faa2, hits give low values 0.994 | locus YER016W, strain bim1, hits give low values 0.998 | locus YER110C, hits give low values 0.981 | locus YER111C, strain swi4, hits give low values 0.995 | locus YER155C, strain BEM2 (second series), hits give low values 1.05 | locus YER155C, strain BEM2, hits give low values 0.987 | locus YER167W, strain BCK2, hits give low values 1 | locus YFR010W, strain ubp6, hits give low values 0.982 | locus YGL078C, strain dbp3, hits give low values 0.999 | locus YGL086W, strain mad1, hits give low values 0.994 | locus YGL167C, strain pmr1, hits give low values 0.974 | locus YGL173C, strain kem1, hits give low values 1.01 | locus YGL227W, strain vid30, hits give low values 1 | locus YGL240W, strain doc1, hits give low values 1.03 | locus YGL248W, strain PDE1, hits give low values 1 | locus YGL253W, strain hxk2, hits give low values 1.01 | locus YGR078C, strain PAC10, hits give low values 1.02 and 0.965 | locus YGR135W, strain pre9, hits give low values 0.998 | locus YGR252W, strain gcn5, hits give low values 1.14 | locus YHR013C, strain ard1, hits give low values 0.971 | locus YHR027C, strain rpn1, hits give low values 0.982 | locus YHR030C, strain SLT2, hits give low values 0.99 | locus YHR079C, strain IRE1 (second series), hits give low values 0.978 | locus YHR094C, strain hxt1, hits give low values 0.991 | locus YHR129C, strain ARP1, hits give low values 1 | locus YHR142W, strain chs7, hits give low values 0.965 | locus YHR200W, strain rpn10, hits give low values 0.992 | locus YIL066C, strain RNR3, hits give low values 1 | locus YIL073C, strain SPO22, hits give low values 0.946 | locus YIL125W, strain kgd1, hits give low values 0.993 | locus YIR030C, strain dcg1, hits give low values 0.988 | locus YJL092W, strain hpr5, hits give low values 0.983 | locus YJL095W, strain BCK1 (second series), hits give low values 0.985 | locus YJL095W, strain BCK1, hits give low values 0.984 | locus YJL115W, strain asf1, hits give low values 0.962 | locus YJL129C, strain trk1, hits give low values 0.998 | locus YJL134W, strain LCB3, hits give low values 0.988 | locus YJL154C, strain vps35, hits give low values 0.99 | locus YJL164C, strain tpk1, hits give low values 0.964 | locus YJL166W, strain qcr8, hits give low values 1.02 | locus YJL168C, strain set2, hits give low values 0.998 | locus YJL187C, strain SWE1 (second series), hits give low values 0.992 | locus YJR043C, strain POL32, hits give low values 1.04
